Measured values from PubChem BioAssay (NCI).
Values joined by “and” are separate entries in the source; they are usually repeats but may differ in a detail not shown here. Equal entries are not always repeated. About 83,000 compounds went through this panel and 20% of them were active in at least one assay; those are over-represented in the sample as a whole.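 Single-dose data. Exposure time 48 hours. Values below 10 considered active.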 Active and inactive are the calls of the source.

These compounds were tested on HL-60(TB) leukemia (assay: NCI-60 one-dose screen, 48 h (100 = growth as untreated, 0 = no growth, -100 = all killed)). Details: 10 µM unless noted.

| SMILES | growth |
| --- | --- |
| CN1CCN(CCCOc2cccc3nc(Nc4ccc(Cl)c(F)c4)ccc23)CC1 | 61.9% (inactive) |
| CCN(CC)CCCNc1ccc(Nc2ccc(OC)cc2)cc1 | -48.7% (active) |
| C[C@]12C[C@H]1CC[C@]1(C)[C@@H]2CC[C@@]23C[C@H](CC[C@H]21)[C@@](O)(CO)C3 | 103% (inactive) |
| Cc1cn(-c2cc(NC(=O)c3cncc(C#Cc4cnc(N)c5ncccc45)c3)cc(C(F)(F)F)c2)cn1 | 18.7% (inactive) |
| COc1cccc(-c2nn(-c3ccccc3)cc2-c2ccnc(NCCNC(=O)Nc3cccc(C(F)(F)F)c3)c2)c1 | 2.15% (active) |
| COC(=O)/C=C/c1cc(OC(C)=O)c2c(c1)[C@@H](C(=O)OC)[C@H](c1ccc(OC(C)=O)c(OC(C)=O)c1)O2 | -42.8% (active) |
| CC1CCC(C(=O)O)N1 (stereo unspecified) | 79.7% (inactive) |
| CCOC(=O)c1cc(C(=O)c2cc(OC)c(OC)c(OC)c2)n2ccc(-c3ccncc3)cc12 | 65% (inactive) |
| CCC(=C(c1ccc(OCCN2CCCCC2)cc1)c1ccc(OCCN2CCCCC2)cc1)c1ccc(Cl)cc1 | -62.4% (active) |
| Nc1nc(N)c2cc(S(=O)(=O)c3ccccc3)ccc2n1 | 23.2% (inactive) and 20.7% (inactive) |
| O=C(CCl)N(C1CCCCC1)C1CCCCC1 | 104% (inactive) |
